# Reference: PMC7862700, “An all-to-all approach to the identification of sequence-specific readers for epigenetic DNA modifications on cytosine”
# Legend:
# Experiment in all cases: DAPPL (digital affinity profiling via proximity ligation, sequencing); 10 mM Tris-HCl pH 7.5, 50 mM NaCl, 1 mM DTT, 4% glycerol, room temperature, 30 min; GST-TFs on glutathione beads, 16-mer random dsDNA library, 0.1% formaldehyde crosslink after washing; high values mean tight binding
# FLI1 = molecular target: T1, FLI1 (Homo sapiens, UniProt Q01543 1-452); details: protein: recombinant; tags: N-terminal GST; dsDNA, one strand shown
# T1 sequence: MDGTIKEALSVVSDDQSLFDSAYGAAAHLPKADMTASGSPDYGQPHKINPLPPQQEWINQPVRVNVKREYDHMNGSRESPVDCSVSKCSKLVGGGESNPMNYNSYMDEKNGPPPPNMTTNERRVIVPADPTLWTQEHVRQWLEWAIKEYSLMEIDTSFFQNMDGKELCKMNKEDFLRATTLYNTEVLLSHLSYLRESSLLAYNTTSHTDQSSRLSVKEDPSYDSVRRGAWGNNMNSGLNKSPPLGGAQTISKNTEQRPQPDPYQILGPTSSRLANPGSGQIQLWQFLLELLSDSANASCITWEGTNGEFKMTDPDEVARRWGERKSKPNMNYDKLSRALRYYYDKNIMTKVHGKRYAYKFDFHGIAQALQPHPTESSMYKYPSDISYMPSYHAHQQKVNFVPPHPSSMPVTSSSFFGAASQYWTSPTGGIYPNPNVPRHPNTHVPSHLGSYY
# Summary of the method: (§1)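 Human transcription factors fused to GST were expressed in yeast, captured on glutathione beads, given DNA barcodes and pooled with a GST-only negative control. Pools were incubated with 200 nmole of a 16-mer random double-stranded DNA library in Tris/NaCl/DTT/glycerol buffer at room temperature for 30 min. They were then washed, crosslinked with 0.1% formaldehyde, proximity-ligated (BsaI/T4 ligase, 1 h, 37 °C), PCR-amplified and sequenced on an Illumina NextSeq500. Binding signal is each 6-mer's read frequency for a factor divided by its frequency for the GST control.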
# ELK1 = molecular target: T2, ELK1 (Homo sapiens, UniProt P19419 1-428); details: protein: recombinant; tags: N-terminal GST; dsDNA, one strand shown
# T2 sequence: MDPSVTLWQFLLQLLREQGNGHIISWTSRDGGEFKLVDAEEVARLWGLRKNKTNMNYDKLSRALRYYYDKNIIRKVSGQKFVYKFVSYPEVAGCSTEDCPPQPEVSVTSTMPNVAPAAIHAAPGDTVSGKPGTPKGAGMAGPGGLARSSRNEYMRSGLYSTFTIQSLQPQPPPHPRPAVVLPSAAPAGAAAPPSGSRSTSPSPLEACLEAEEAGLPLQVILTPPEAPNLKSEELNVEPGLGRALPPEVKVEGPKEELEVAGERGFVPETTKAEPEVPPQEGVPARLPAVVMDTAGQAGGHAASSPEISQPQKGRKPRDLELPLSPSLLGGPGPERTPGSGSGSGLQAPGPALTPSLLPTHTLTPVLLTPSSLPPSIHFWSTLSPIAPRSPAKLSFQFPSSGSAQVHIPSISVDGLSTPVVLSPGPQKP
# Summary of the method: as §1
# GABPA = molecular target: T3, GABPA (Homo sapiens, UniProt Q06546 1-454); details: protein: recombinant; tags: N-terminal GST; dsDNA, one strand shown
# T3 sequence: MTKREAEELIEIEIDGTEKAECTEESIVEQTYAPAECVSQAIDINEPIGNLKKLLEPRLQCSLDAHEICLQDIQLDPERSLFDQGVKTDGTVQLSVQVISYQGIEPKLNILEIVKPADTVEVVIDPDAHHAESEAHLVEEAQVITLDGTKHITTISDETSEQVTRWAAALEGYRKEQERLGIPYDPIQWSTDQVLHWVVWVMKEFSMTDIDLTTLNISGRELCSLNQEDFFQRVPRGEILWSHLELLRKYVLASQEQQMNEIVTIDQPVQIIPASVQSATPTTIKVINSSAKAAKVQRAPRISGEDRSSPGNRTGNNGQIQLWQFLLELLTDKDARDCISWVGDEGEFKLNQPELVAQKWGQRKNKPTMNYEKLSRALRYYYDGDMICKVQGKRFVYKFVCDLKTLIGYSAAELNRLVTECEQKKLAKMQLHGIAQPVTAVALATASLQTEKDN
# Summary of the method: as §1
# ERG = molecular target: T4, ERG (Homo sapiens, UniProt P11308 1-479); details: protein: recombinant; tags: N-terminal GST; dsDNA, one strand shown
# T4 sequence: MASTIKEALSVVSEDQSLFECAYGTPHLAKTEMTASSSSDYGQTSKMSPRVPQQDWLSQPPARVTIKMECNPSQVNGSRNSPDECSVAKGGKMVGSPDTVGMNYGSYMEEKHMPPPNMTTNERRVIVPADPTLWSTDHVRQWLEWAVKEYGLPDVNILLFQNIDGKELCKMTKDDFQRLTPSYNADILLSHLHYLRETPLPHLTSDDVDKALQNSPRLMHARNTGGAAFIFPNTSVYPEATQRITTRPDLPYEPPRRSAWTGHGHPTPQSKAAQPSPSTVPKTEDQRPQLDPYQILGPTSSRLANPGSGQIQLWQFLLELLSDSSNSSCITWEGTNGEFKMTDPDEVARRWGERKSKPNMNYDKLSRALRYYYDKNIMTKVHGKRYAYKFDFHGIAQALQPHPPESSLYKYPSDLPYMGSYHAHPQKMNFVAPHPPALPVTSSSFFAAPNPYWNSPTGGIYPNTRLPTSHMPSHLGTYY
# Summary of the method: as §1
# ELF1 = ELF1 (Homo sapiens, UniProt P32519 1-619); details: protein: recombinant; tags: N-terminal GST; dsDNA, one strand shown
# Summary of the method: as §1
# EHF = molecular target: T5, EHF (Homo sapiens, UniProt Q9NZC4 1-300); details: protein: recombinant; tags: N-terminal GST; dsDNA, one strand shown
# T5 sequence: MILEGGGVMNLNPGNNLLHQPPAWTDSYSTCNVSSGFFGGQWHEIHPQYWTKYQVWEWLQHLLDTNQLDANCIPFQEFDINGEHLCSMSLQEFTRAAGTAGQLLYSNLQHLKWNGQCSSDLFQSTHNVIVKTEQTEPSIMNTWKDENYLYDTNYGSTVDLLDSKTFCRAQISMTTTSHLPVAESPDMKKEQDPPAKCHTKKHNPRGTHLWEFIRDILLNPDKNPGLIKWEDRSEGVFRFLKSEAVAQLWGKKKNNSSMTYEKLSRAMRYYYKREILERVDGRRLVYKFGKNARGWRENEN
# Summary of the method: as §1
# SPI1 = SPI1 (Homo sapiens, UniProt P17947 1-270); details: protein: recombinant; tags: N-terminal GST; dsDNA, one strand shown
# Summary of the method: as §1
# SPIB = SPIB (Homo sapiens, UniProt Q01892 1-262); details: protein: recombinant; tags: N-terminal GST; dsDNA, one strand shown
# Summary of the method: as §1
# ELK3 = molecular target: T6, ELK3 (Homo sapiens, UniProt P41970 1-407); details: protein: recombinant; tags: N-terminal GST; dsDNA, one strand shown
# T6 sequence: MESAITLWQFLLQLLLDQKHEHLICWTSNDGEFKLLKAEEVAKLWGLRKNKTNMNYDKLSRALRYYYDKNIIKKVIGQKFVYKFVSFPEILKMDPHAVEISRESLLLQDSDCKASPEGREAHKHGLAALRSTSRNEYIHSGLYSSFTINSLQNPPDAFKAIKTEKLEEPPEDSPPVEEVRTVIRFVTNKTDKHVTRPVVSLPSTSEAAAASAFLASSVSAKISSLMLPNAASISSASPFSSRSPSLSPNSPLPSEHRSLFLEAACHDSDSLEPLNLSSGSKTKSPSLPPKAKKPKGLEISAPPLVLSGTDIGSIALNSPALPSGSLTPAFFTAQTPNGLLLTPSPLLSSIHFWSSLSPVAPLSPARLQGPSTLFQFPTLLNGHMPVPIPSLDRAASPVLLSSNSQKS
# Summary of the method: as §1
# FEV = molecular target: T7, FEV (Homo sapiens, UniProt Q99581 1-238); details: protein: recombinant; tags: N-terminal GST; dsDNA, one strand shown
# T7 sequence: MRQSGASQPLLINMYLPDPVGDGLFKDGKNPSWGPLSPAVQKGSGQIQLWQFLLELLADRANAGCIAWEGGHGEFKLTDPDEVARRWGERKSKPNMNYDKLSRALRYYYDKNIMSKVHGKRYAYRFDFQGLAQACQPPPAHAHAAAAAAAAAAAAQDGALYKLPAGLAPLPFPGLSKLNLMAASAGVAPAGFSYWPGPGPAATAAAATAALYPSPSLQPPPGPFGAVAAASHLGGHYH
# Summary of the method: as §1
# ETV5 = ETV5 (Homo sapiens, UniProt P41161 1-510); details: protein: recombinant; tags: N-terminal GST; dsDNA, one strand shown
# Summary of the method: as §1
# HSF1 = HSF1 (Homo sapiens, UniProt Q00613 1-529); details: protein: recombinant; tags: N-terminal GST; chain copies: 3; dsDNA, one strand shown
# Summary of the method: as §1
# SPIC = molecular target: T8, SPIC (Homo sapiens, UniProt Q8N5J4 1-248); details: protein: recombinant; tags: N-terminal GST; dsDNA, one strand shown
# T8 sequence: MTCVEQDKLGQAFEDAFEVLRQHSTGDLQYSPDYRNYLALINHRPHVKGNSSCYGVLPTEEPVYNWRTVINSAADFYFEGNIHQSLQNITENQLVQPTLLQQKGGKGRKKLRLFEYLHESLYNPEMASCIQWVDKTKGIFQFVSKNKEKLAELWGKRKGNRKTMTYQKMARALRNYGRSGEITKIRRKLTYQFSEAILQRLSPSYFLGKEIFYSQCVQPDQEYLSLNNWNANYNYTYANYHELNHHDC
# Summary of the method: as §1
# ELF4 = ELF4 (Homo sapiens, UniProt Q99607 1-663); details: protein: recombinant; tags: N-terminal GST; dsDNA, one strand shown
# Summary of the method: as §1
# ELK4 = molecular target: T9, ELK4 (Homo sapiens, UniProt P28324-2 1-405); details: protein: recombinant; tags: N-terminal GST; dsDNA, one strand shown
# T9 sequence: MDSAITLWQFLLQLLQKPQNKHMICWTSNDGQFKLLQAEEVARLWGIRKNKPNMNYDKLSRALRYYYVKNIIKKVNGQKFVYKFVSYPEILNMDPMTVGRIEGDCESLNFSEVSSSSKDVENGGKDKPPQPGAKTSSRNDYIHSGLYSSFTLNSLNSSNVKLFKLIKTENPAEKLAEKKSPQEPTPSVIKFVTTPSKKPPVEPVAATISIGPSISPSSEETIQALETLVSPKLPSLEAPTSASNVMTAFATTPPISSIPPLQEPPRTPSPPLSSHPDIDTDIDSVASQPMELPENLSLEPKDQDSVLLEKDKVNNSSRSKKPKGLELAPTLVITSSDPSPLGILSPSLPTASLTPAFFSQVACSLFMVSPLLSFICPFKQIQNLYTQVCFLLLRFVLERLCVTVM
# Summary of the method: as §1
# ETV2 = molecular target: T10, ETV2 (Homo sapiens, UniProt O00321 1-342); details: protein: recombinant; tags: N-terminal GST; dsDNA, one strand shown
# T10 sequence: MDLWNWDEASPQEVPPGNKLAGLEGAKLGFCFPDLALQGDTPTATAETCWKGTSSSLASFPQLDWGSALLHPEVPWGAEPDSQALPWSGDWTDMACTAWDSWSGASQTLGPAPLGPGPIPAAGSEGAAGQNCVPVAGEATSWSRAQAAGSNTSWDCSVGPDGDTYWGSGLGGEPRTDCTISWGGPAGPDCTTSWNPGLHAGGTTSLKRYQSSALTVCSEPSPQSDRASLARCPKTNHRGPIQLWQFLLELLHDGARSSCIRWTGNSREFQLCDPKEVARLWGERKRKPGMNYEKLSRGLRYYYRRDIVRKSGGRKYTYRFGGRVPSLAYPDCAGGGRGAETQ
# Summary of the method: as §1
# ELF3 = molecular target: T11, ELF3 (Homo sapiens, UniProt P78545 1-371); details: protein: recombinant; tags: N-terminal GST; dsDNA, one strand shown
# T11 sequence: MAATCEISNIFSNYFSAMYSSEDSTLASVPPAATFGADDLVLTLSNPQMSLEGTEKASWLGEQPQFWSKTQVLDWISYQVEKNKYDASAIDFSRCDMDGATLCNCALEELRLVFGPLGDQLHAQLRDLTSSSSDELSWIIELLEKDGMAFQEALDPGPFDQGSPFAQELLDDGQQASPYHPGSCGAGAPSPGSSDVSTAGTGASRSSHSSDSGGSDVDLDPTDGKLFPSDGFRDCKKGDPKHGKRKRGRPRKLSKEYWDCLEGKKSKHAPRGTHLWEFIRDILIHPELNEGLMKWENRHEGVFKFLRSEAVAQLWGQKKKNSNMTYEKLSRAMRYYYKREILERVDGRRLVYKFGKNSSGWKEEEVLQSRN
# Summary of the method: as §1
# CRX = CRX (Homo sapiens, UniProt O43186 1-299); details: protein: recombinant; tags: N-terminal GST; dsDNA, one strand shown
# Summary of the method: as §1
# ETV1 = ETV1 (Homo sapiens, UniProt P50549 1-477); details: protein: recombinant; tags: N-terminal GST; dsDNA, one strand shown
# Summary of the method: as §1
# Chain of HSF1 (Q00613 whole entry): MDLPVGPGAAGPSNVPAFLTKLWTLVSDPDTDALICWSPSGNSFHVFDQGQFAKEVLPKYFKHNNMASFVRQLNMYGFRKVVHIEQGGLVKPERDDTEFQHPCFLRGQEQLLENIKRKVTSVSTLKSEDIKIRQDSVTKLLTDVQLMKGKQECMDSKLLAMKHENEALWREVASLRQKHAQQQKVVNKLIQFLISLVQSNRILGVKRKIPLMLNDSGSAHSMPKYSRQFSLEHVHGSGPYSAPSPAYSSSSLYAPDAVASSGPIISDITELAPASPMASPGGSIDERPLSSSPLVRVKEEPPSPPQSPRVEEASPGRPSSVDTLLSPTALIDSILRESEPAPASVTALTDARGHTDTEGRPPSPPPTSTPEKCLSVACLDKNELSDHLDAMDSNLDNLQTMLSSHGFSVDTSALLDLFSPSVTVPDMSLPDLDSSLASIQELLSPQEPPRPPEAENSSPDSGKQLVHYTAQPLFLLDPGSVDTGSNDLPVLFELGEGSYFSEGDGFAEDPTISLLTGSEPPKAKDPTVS
# Chain of CRX (O43186 whole entry): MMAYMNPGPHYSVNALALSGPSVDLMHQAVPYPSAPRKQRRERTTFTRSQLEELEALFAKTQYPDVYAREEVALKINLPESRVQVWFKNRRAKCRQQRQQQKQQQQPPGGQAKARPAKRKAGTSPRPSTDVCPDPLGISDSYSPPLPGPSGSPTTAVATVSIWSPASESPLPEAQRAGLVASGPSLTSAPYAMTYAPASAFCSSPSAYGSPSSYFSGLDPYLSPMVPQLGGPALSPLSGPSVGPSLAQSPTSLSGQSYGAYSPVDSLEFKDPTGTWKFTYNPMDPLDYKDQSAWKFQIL
# Chain of ETV1 (P50549 whole entry): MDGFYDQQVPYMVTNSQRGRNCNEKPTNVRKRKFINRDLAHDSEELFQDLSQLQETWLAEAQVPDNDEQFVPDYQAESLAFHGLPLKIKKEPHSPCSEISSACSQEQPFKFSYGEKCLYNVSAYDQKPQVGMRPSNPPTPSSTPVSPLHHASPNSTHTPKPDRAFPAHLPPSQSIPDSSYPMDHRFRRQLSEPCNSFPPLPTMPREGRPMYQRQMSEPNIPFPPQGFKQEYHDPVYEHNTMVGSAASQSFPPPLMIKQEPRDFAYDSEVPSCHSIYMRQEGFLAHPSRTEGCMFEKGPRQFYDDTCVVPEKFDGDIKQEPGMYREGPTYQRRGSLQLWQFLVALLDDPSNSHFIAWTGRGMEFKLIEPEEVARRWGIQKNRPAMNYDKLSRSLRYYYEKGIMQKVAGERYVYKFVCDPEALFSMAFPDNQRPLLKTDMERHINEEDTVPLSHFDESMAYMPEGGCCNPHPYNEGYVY
# Chain of ELF4 (Q99607 whole entry): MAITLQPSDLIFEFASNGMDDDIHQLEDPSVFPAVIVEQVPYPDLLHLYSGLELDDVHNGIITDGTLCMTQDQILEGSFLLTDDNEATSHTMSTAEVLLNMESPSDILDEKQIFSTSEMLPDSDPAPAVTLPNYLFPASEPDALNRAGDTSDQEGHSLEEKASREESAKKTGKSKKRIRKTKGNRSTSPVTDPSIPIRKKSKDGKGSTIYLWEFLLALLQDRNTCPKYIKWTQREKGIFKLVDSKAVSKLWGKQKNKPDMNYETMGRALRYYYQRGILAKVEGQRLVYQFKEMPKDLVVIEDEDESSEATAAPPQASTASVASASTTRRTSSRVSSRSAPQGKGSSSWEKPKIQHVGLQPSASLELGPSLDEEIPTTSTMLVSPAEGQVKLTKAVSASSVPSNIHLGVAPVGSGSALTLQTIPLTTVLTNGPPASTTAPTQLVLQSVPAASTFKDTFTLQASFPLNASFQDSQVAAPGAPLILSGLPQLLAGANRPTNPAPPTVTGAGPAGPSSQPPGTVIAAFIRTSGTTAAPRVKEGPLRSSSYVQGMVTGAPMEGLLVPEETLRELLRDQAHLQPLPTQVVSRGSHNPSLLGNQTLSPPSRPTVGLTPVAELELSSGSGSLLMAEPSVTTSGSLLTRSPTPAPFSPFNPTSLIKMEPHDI
# Chain of SPIB (Q01892 whole entry): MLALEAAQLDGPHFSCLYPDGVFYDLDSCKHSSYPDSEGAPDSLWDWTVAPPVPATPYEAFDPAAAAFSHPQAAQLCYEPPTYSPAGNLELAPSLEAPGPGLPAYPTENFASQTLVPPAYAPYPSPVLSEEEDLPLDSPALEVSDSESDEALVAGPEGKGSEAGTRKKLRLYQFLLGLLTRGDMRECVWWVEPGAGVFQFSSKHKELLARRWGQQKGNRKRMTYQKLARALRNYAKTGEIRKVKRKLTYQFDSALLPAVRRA
# Chain of ETV5 (P41161 whole entry): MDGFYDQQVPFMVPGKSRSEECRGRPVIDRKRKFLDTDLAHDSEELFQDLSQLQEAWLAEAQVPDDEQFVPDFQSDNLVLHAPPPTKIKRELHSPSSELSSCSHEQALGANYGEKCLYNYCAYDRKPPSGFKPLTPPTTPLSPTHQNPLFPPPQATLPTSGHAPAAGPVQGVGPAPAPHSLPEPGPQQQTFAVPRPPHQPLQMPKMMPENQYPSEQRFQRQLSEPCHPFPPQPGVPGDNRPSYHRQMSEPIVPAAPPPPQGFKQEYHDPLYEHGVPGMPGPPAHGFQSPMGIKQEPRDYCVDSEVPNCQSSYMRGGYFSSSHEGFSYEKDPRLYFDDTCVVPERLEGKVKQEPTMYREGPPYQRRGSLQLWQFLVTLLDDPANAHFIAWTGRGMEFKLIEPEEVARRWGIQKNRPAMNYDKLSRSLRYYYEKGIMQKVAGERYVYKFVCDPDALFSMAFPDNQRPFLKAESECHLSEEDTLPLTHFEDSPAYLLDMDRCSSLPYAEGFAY
# Chain of ELF1 (P32519 whole entry): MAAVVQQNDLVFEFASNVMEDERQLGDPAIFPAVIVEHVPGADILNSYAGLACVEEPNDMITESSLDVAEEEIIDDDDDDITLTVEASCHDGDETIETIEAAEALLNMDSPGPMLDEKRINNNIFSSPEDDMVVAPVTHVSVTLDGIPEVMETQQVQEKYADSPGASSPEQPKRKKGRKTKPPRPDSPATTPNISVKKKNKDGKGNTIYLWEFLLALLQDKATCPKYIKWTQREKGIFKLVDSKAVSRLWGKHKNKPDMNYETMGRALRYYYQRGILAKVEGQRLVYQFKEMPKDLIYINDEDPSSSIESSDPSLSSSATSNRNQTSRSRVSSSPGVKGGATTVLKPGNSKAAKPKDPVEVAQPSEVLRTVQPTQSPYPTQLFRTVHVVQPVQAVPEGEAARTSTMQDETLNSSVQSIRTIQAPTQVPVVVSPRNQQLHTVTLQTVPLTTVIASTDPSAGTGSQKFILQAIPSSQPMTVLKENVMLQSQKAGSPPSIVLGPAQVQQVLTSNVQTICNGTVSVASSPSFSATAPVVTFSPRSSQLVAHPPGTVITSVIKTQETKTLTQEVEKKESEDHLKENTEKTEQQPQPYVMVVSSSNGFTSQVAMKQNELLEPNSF
sequence,measurement,setting,value
CTCACA,binding signal,FLI1,"1.29 fold enrichment (6-mer frequency, TF over GST control)"
same,binding signal,ELK1,"1.3 fold enrichment (6-mer frequency, TF over GST control)"
same,binding signal,GABPA,"1.38 fold enrichment (6-mer frequency, TF over GST control)"
same,binding signal,ERG,"1.34 fold enrichment (6-mer frequency, TF over GST control)"
same,binding signal,ELF1,"1.35 fold enrichment (6-mer frequency, TF over GST control)"
same,binding signal,EHF,"1.42 fold enrichment (6-mer frequency, TF over GST control)"
same,binding signal,SPI1,"1.27 fold enrichment (6-mer frequency, TF over GST control)"
same,binding signal,SPIB,"1.38 fold enrichment (6-mer frequency, TF over GST control)"
same,binding signal,ELK3,"1.41 fold enrichment (6-mer frequency, TF over GST control)"
same,binding signal,FEV,"1.44 fold enrichment (6-mer frequency, TF over GST control)"
same,binding signal,ETV5,"1.31 fold enrichment (6-mer frequency, TF over GST control)"
same,binding signal,HSF1,"1.08 fold enrichment (6-mer frequency, TF over GST control)"
same,binding signal,SPIC,"1.23 fold enrichment (6-mer frequency, TF over GST control)"
same,binding signal,ELF4,"1.32 fold enrichment (6-mer frequency, TF over GST control)"
same,binding signal,ELK4,"1.34 fold enrichment (6-mer frequency, TF over GST control)"
same,binding signal,ETV2,"1.35 fold enrichment (6-mer frequency, TF over GST control)"
same,binding signal,ELF3,"1.3 fold enrichment (6-mer frequency, TF over GST control)"
same,binding signal,CRX,"1.12 fold enrichment (6-mer frequency, TF over GST control)"
same,binding signal,ETV1,"1.2 fold enrichment (6-mer frequency, TF over GST control)"
